Experimental data reported in PubChem BioAssay (NCI).
Where “and” joins values, the source holds several entries; their conditions need not be identical. Equal values may be shown once. About 79,000 compounds went through this panel and 15% of them were active in at least one assay; those are over-represented in the sample as a whole. Some compounds were tested as several samples or in several runs, with calls that do not always agree. Calls of active or inactive are those of the source. Cut-off read from the data, not from the text of the source: active = growth inhibition above about 70%; inactive = the rest. *1 amine or outer side, *2 acyl side, *3 side chain or, on linkers, in order; H or OH if unused. Where a SMILES comes first, the peptide text is derived from it. Bridges are numbered along the chain shown (N, C = ends). Roman numbers before positions name the chains, in order. [ ]: non-standard residue; d: D form. Actinocin(9to1) = Cc1c2oc3c(C)ccc(C(=O)[*:1])c3nc-2c(C(=O)[*:2])c(N)c1=O; NMeY = CN[CH](Cc1ccc(O)cc1)C(=O)O; Sar = CNCC(=O)O

Columns and labels:
[1] = NCI Yeast Anticancer Drug Screen. Data for the rad50 strain (AID 155);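 note: 0% = growth of vehicle-only cultures of the same strain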; settings: S. cerevisiae rad50 strain growth inhibition; at 50.0 µM; stronger effect = higher value
Procedure, shortened: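 Vehicle-treated cultures provide the reference for the growth inhibition reported for compound-exposed, repair-deficient yeast.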

[2] = NCI Yeast Anticancer Drug Screen. Data for the mec2-1 strain (AID 157); settings: S. cerevisiae mec2-1 strain, at 50.0 µM, stronger effect = higher value
Procedure, shortened: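 Test agents were screened against the mec2-1 yeast strain, with defined DNA repair or cell cycle alteration. Growth was scored as inhibition against vehicle-only controls.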

[3] = NCI Yeast Anticancer Drug Screen. Data for the sgs1 mgt1 strain (AID 161);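 note: 0% = growth of cultures given vehicle only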; settings: S. cerevisiae sgs1 mgt1 strain, at 50.0 µM, stronger effect = higher value
Procedure, shortened: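 Inhibition of yeast growth, normalised to vehicle-treated controls, is reported for a strain bearing genetic alterations in DNA damage repair.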

[4] = NCI Yeast Anticancer Drug Screen. Data for the cln2 rad14 strain (AID 165);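 note: 0% = growth equal to vehicle treated cultures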; settings: S. cerevisiae cln2 rad14 strain, at 50.0 µM, stronger effect = higher value
Procedure, shortened: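 Growth of compound-exposed yeast (cln2 rad14 genotype) measured and expressed as inhibition relative to vehicle.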

[5] = NCI Yeast Anticancer Drug Screen. Data for the bub3 strain (AID 167); settings: S. cerevisiae bub3 mutant strain, at 50.0 µM, stronger effect = higher value
Procedure, shortened: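 Mutant yeast screening strain plus compound; vehicle-treated cultures serve as the 0% inhibition reference.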

[6] = NCI Yeast Anticancer Drug Screen. Data for the mlh1 rad18 strain (AID 175); settings: S. cerevisiae mlh1 rad18 strain growth inhibition; at 50.0 µM; stronger effect = higher value
Procedure, shortened: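 In this whole-cell yeast screen, a strain with altered DNA damage repair is challenged with compound, and its growth is measured against matched vehicle-treated controls.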

Measured: growth inhibition

COc1ccc2c(=O)oc3c(OC)cc(CCN(C)C)c4c(=O)oc1c2c34
inactive: [1] 62.9% and -8.15% | [2] -0.55% and -23.4% | [3] 0.35% and -57.6% | [4] 4.3% and -24.4% | [5] 20.2% and -43.8% | [6] 25.4% and -30.3%

O=C(O)CCSCc1ccccc1
inactive: [1] -25.6% and 8.85% | [2] 0.7% and -6.9% | [3] -23.1% and 1.55% | [4] -31% and -3.5% | [5] -31.4% and -0.2% | [6] -30.3% and -16.1%

CN1C(=O)N/C(=C\c2ccc(S(=O)(=O)N/N=C\C(O)C(O)C(O)C(O)CO)cc2)C1=O (stereo not given)
inactive: [1] 2.65% and 7.85% | [2] 8.3% and 22.2% | [3] 17.9% and -4.2% | [4] 7.65% and 3.75% | [5] -19.1% and -1% | [6] 15.3% and 41.5%

CN1C/C(=C\c2ccccc2[N+](=O)[O-])C(=O)/C(=C/c2ccccc2[N+](=O)[O-])C1
inactive: [1] -3.7% and -14.4% | [2] 14.9% and 28.8% | [3] 25.6% and -49% | [4] 4.85% and -8.9% | [5] 13.7% and 21.4% | [6] 16.8% and -29.1%

Cc1c2oc3c(C)ccc(C(=O)NC4C(=O)NC(C(C)C)C(=O)N5CCCC5C(=O)N(C)CC(=O)N(C)C(Cc5ccc(O)cc5)C(=O)OC4C)c3nc-2c(C(=O)NC2C(=O)NC(C(C)C)C(=O)N3CCCC3C(=O)N(C)CC(=O)N(C)C(Cc3ccc(O)cc3)C(=O)OC2C)c(N)c1=O (stereo not given) (I: TVP[Sar][NMeY] / II: TVP[Sar][NMeY]; ester I:1-I:C, II:1-II:C; linker I:N-II:N via Actinocin(9to1); configuration not given here)
inactive: [1] -11.3% and -12.8% | [2] 0.3% and 1.3% | [3] -3.65% and -1.8% | [4] 4.7% and 26.5% | [5] -8.7% and 0.35% | [6] -25.1% and -32.2%

NC(Cc1cnc[nH]1)C(=O)O (stereo not given)
inactive: [1] -15.4% and 3.95% | [2] -27.9% and 0.2% | [3] 2.35% and 16.4% | [4] -0.05% and 3.55% | [5] -4.35% and 3.9% | [6] -20.9% and -3.1%

CC(C)N=C(N)C(N)=NC(C)C
inactive: [1] 20.1% and -65.4% | [2] -18% and 6.55% | [3] -2.5% and -13.2% | [4] -67.2% and -46.5% | [5] 1.8% and -11.1% | [6] -14.6% and -16.9%

CCOC(=O)C(=Cc1ccco1)C(=O)OCC
inactive: [1] 38.5% and 10.2% | [2] 37.1% and -24.6% | [3] 7.75% and -0.5% | [4] 23.8% and 8.8% | [5] -4.65% and -9.25% | [6] 19.8% and -19.1%

CC(=O)/C=C/C1=C(C)CCCC1(C)C
inactive: [1] -21.8% and 11.2% | [2] -8.35% and -10.9% | [3] -18.1% and -19.4% | [4] -14.7% and 8.05% | [5] -20.9% and 0.5% | [6] 11.8% and -2.2%

CC(CCC(=O)O)(c1ccc(O)cc1)c1ccc(O)cc1
inactive: [1] 10.4% and -8.8% | [2] -0.85% and -15.6% | [3] -12.8% and -51.6% | [4] -44.4% and -33.4% | [5] -2.7% and -17.2% | [6] 22.8% and -15.6%

COc1ccc2c(c1)CCC1C[C@@H]3C[C@]21C=CC3=O (stereo not given in full)
inactive: [1] 11.8% and -3.5% | [2] -11.8% and -6.75% | [3] 0.75% and 14.9% | [4] 9.6% and 8.05% | [5] 24% and 19.4% | [6] 5.15% and 11.7%

CC(CC(N)C(=O)O)C(=O)O (stereo not given)
inactive: [1] -0.4% and -5.1% | [2] -4.75% and -22.6% | [3] -1.95% and -49.1% | [4] 0.25% and -68.8% | [5] 0.9% and -26.1% | [6] -1.85% and -17.2%

O=C(NS(=O)(=O)c1ccccc1)OCc1ccccc1
inactive: [1] 4.65% and -18.1% | [2] -11.8% and -4.35% | [3] -14.8% and -15.3% | [4] -22.2% and -31.8% | [5] 16.7% and 24.8% | [6] -6.1% and 6.1%

O=C(O)C1C2OC(C(Br)C2Br)C1C(=O)O (stereo not given)
94.5% (active) and -11.8% (inactive): [5]
inactive: [1] -12.3% and -7.9% | [2] 15.1% and -12.1% | [3] -2.45% and -26.4% | [6] 13.9% and -0.15%
71.8% (active) and 12.1% (inactive): [4]

CCOC(=O)C1=C(C)NC(=O)NC1c1ccccc1 (stereo not given)
inactive: [1] 9.5% and -7% | [2] 15.1% and -20.2% | [3] -0.15% and 4.45% | [4] -19.1% and 6.95% | [5] -0.9% and 15.2% | [6] 35.9% and -8.4%

COc1c2occc2c(OC)c2c(=O)cc(C)oc12
inactive: [1] 20.9% and 2.55% | [2] -2.15% and -27.4% | [3] 16.8% and 9.95% | [4] -0.65% and 8.7% | [5] 7.9% and 5.95% | [6] 22.1% and 9.4%

NCCCNCCCCNCCCN
inactive: [1] 14.1% and -12.6% | [2] 30.6% and -27.4% | [3] 14.2% and -14.9% | [4] 8.5% and -10.2% | [5] 28% and -15.6% | [6] 19.6% and 3%

C=CC/C(=N\OS(=O)(=O)O)SC1OC(CO)C(O)C(O)C1O (stereo not given)
inactive: [1] 2.2% and 4.75% | [2] -30.6% and -21.5% | [3] -0.75% and -20.6% | [4] 13.4% and 7.4% | [5] -14% and -30.2% | [6] -14.9% and -10.7%

C1CN(CCN2CCOCC2)CCO1
inactive: [1] 0.9% and 7.9% | [2] 18.1% and 13% | [3] 9.35% and 13.6% | [4] -26.6% and -40.6% | [5] 10.6% and 28.9% | [6] 7.7% and 14%

O=[N+]([O-])c1ccc(Cc2ccccc2)cc1
inactive: [1] -2.8% and -37.1% | [2] -32.1% and -23.9% | [3] 7.7% and -11.6% | [4] 3.2% and -9.15% | [5] 13.8% and -11.9% | [6] -30.9% and -14.7%

C=Cc1c(C)c2cc3[nH]c(cc4nc(cc5nc(cc1[nH]2)C(C)=C5CCC(=O)O)C(CCC(=O)O)=C4C)c(C)c3C=C
inactive: [1] 6.5% and 13% | [2] 1.5% and -13.3% | [3] 9.05% and 12.7% | [4] 10.2% and 10.5% | [5] 0.65% and -0.1% | [6] 32.6% and 27.1%

O=C(O)/C=C(/Oc1ccc(Cl)cc1Cl)C(=O)O
inactive: [1] 5.8% and 19.7% | [2] -3.25% and 6.45% | [3] 6.35% and 9.85% | [4] -19.9% and 15.4% | [5] 17.9% | [6] 11.8% and 19.7%

COc1c2c(cc(O)c1C(C)=O)OC(C)(C)C=C2
inactive: [1] -4.8% and 16.6% | [2] -37.5% and -36.5% | [3] -11.6% and 16% | [4] -14.9% and 11.6% | [5] -12.1% and 18.1% | [6] -15% and 5.85%

OC1CCCC(O)C1O (stereo not given)
inactive: [1] 1.25% and 6.1% | [2] -2.7% and -12.9% | [3] 14.1% and 9.8% | [4] -7.2% and -2% | [5] 3.9% and 20.6% | [6] -2.65% and -4.4%

COC1OCCC(n2c(C)cc3c(N)ncnc32)C1O (stereo not given)
inactive: [1] -7.3% and 1.55% | [2] -19.2% and -8.6% | [3] -28.6% and -11.8% | [4] -4.15% and -1.7% | [5] -22.1% and -20.6% | [6] -29.2% and 2.05%

OC1COCOC1C1OCOCC1O (stereo not given)
inactive: [1] 11.2% and -5.6% | [2] -2.7% and -8.35% | [3] 2.3% and 19.4% | [4] -18.2% and -29% | [5] -1.9% and -4.2% | [6] -5.6% and -0.85%

N/N=C(/C(=O)c1ccccc1)c1ccccc1
inactive: [1] -10% and 18% | [2] 5.4% and 10% | [3] 5.4% and 0.5% | [4] 11.6% and -56% | [5] -3.1% and -1.85% | [6] 10.2% and 7.9%

Cc1ccc(C(=O)/C=C/c2ccc3c(c2)OCO3)cc1
inactive: [1] -6.75% and 8.6% | [2] 16% and -4.7% | [3] 13.6% and 21.4% | [4] -8.95% and -1.75% | [5] 29.4% and 25.3% | [6] 15.4% and 37%

OCCCc1ccncc1
inactive: [1] -6.05% and -8.55% | [2] -4.65% and -4.7% | [3] 2.9% and 4.75% | [4] 8.7% and -7.9% | [5] 3.25% and -0.55% | [6] 12.2% and 7.85%

Nc1ccc2ccc(O)cc2c1
inactive: [1] 24.8% and 29.8% | [2] -0.5% and 8.5% | [3] 24.9% and 16.8% | [4] 21.8% and -22.2% | [5] 13.6% and 25.8% | [6] 19% and 24.6%

CCC(N)C(=O)O (stereo not given)
inactive: [1] -0.4% and 5.25% | [2] -31.6% and 6.85% | [3] 1.75% and -11.3% | [4] 8.55% and 9.4% | [5] -9.75% and -14.9% | [6] -10.8% and -0.8%

O=C1O/C(=C(/C(=O)O)c2ccc(O)cc2)C(O)=C1c1cc2c3c(c(O)cc(C4=C(O)/C(=C(\C(=O)O)c5ccc(O)cc5)OC4=O)c3c1)OC2=O
inactive: [1] -12.8% and -7% | [2] -7.25% and -10.4% | [3] -8.55% and 5.6% | [4] -0.65% and -9.85% | [5] -5% and -1.65% | [6] 3.4% and 4.6%

CCC(=O)Oc1cc(C)ccc1C(C)(C)C
inactive: [1] 1.4% and -18.1% | [2] 0.8% and -19.4% | [3] 1.45% and -12% | [4] -3.7% and -1.5% | [5] -0.3% and -13.2% | [6] -3.6% and -5.85%

O=C(NCc1ccccc1)C1C(=O)C(=O)N(Cc2ccccc2)C1=O (stereo not given)
inactive: [1] -29.4% and 4.55% | [2] -22.6% and 0.8% | [3] -12.2% and -8.45% | [4] 2% and 14% | [5] -8.8% and -3.45% | [6] -36% and 2.6%

CC(=O)OCC1OC(Sc2nc(-c3ccc(C)cc3)c(C#N)c(=O)n2C2OC(COC(C)=O)C(OC(C)=O)C(OC(C)=O)C2OC(C)=O)C(OC(C)=O)C(OC(C)=O)C1OC(C)=O (stereo not given)
inactive: [1] 5% and -9.15% | [2] 7.65% and -9.45% | [3] -3.1% and 20.9% | [4] -32% and 10.2% | [5] 7.2% and 20.1% | [6] -7.8% and -34.5%
